Data reported in PubChem BioAssay (NCI).
Values joined by “and” are separate entries in the source; they are usually repeats but may differ in a detail not shown here. Equal entries are not always repeated. Compounds without any hit were thinned out: in the full panel of roughly 83,000, 20% have a hit.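 Activity criterion: percent growth below 10, measured after cells in 96-well plates were exposed to a single compound concentration for 48 hours.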 A number with no mark means an inactive call. Active and inactive are the calls of the source.

Columns and labels:
Assay in all cases: NCI-60 one-dose screen, 48 h (100 = growth as untreated, 0 = no growth, -100 = all killed)
Conditions in all cases: 10 µM unless noted
HCT-15 colon = tested on: HCT-15 colon
HT29 colon = tested on: HT29 colon
SNB-75 CNS = tested on: SNB-75 CNS
SNB-19 CNS = tested on: SNB-19 CNS
U251 CNS = tested on: U251 CNS
PC-3 prostate = tested on: PC-3 prostate
SK-MEL-5 melanoma = tested on: SK-MEL-5 melanoma
UACC-62 melanoma = tested on: UACC-62 melanoma
LOX IMVI melanoma = tested on: LOX IMVI melanoma
SK-MEL-28 melanoma = tested on: SK-MEL-28 melanoma

Structure (SMILES)	growth (HCT-15 colon)	growth (HT29 colon)	growth (SNB-75 CNS)	growth (SNB-19 CNS)	growth (U251 CNS)	growth (PC-3 prostate)	growth (SK-MEL-5 melanoma)	growth (UACC-62 melanoma)	growth (LOX IMVI melanoma)	growth (SK-MEL-28 melanoma)
COc1cc(F)c(/C=C/c2cc(/C=C/c3cc(OC)c(OC)cc3F)n(-c3cc(F)cc(F)c3)n2)cc1OC	11.5%	22.9%	105%	56.7%	-1.48% (active)	10.4%	23.6%	26.8%	18.6%	-28.1% (active)
CC(=O)N1N=C(c2ccc(Nc3nc(Nc4ccc(F)cc4)nc(Nc4ccc(Cl)cc4)n3)cc2)CC1c1ccc(N(C)C)cc1 (stereo not given)	38.4%	36.8%	40.3%	59.2%	53.7%	22.2%	32.4%	35.2%	63.1%	60%
Cc1ccc(Nc2nc(-c3cc(O)c(C)c(C)c3O)cs2)cc1	76.7%	112%	102%	110%	97.2%	71%	97.6%	92.7%	75.1%	115%
CCCCCCNC(=O)Oc1ccc(/C(=C(/CC)Cc2ccccc2)c2ccc(OCCCN(C)C)cc2)cc1	14.7%	18.9%	68.4%	88.3%	60.4%	73.2%	87.7%	94.9%	-15% (active)	101%
N=c1c2c(-c3ccccc3)c(-c3ccccc3)oc2ncn1NC(=O)c1cccnc1	95.6%	104%	105%	96.4%	102%	93.6%	93.4%	104%	95%	119%
COc1cccc(NC(=O)c2sc3nc(C)c(C(O)c4ccccc4)cc3c2N)c1 (stereo not given)	14.6%	13.3%	54.2%	27.6%	8.92% (active)	23.5%	-17.2% (active)	32%	36.1%	64.9%
Cc1ccc(-c2nc3nc(-c4ccc(Cl)cc4)nc(N4CCCNCC4)c3o2)cc1	-81.5% (active)	-82.4% (active)	-10.4% (active)	-89.7% (active)	-86.9% (active)	-79.8% (active)	92.8%	95.6%	-83.2% (active)	108%
COc1ccccc1/C=C1\COc2ccc(O)cc2C1=O	48.7%	51.6%	96%	90.6%	62.3%	75.8%	66.5%	69.1%	34.6%	101%
COc1ccc(-c2ccc(-c3ccc(C(=N)N)cn3)o2)cc1Cl	18.7%	4.81% (active)	89.3%	40%	0.889% (active)	46.1%	12%	86.5%	-71% (active)	70.1%
CCOC(=O)C(=CCC(C)C)C(=O)OCC	100%	104%	93.1%	98.7%	98.8%	95.5%	103%	93%	93.3%	107%
N#CC1=C(N)Oc2c(sc3c(Br)cccc23)C1c1ccccn1 (stereo not given)	28.5%	10.6%	61.2%	48.4%	36.5%	40.6%	40.8%	18.3%	38.7%	65.3%
CC12OC(CC(O)C1O)n1c3ccccc3c3c4c(c5c6ccccc6n2c5c31)C(=O)N(CCN1CCOCC1)C4=O (stereo not given)	9.81% (active)	2.31% (active)	-5.19% (active)	8.99% (active)	3.67% (active)	7.32% (active)	-44.5% (active)	-52% (active)	-61.1% (active)	34.6%
O=C(/C=C\c1ccc(Cl)c(Cl)c1)c1ccccc1	65.6% and 100%	37.5% and 88.8%	98.5% and 99.9%	86.9% and 98.4%	85.3%	98.8% and 87.6%	97.2% and 101%	91.7% and 95.9%	10.8% and 91.5%	102% and 108%
C#Cc1cc(C(=O)Nc2ccc(CN3CCN(C)CC3)c(C(F)(F)F)c2)ccc1C	26.3%	5.65% (active)	76.3%	94.9%	56%	61.5%	15.6%	40.2%	31.1%	18.8%
COc1ccc(C(CC(=O)c2ccc3c(c2)OCO3)C(=O)O)cc1OC (stereo not given)	122% and 109%	103% and 96.3%	110% and 88.3%	110% and 97.6%	102%	87.4% and 105%	108% and 102%	111% and 112%	95.6% and 98.4%	122% and 106%
COc1cc(NC2CCCCC2O)c2nc(-c3ccc(Cl)cc3)ccc2c1 (stereo not given)	49.6% and 62.8%	54.2% and 67.9%	82% and 103%	83.4% and 93.6%	56.8% and 68.8%	70.1%	96.6% and 98.1%	83.7% and 94.7%	41.4% and 77%	94.2% and 96.7%
COc1ccc2c(c1)c(-c1nc(-c3c[nH]c4c(Cl)nccc34)cs1)cn2C	64.3%	84%	82.9%	105%	86.5%	72.6%	45.4%	87.8%	80%	105%
CONC1=Nc2cc(NC(N)=NCc3ccccc3)c(N(C)C3CCCCC3)cc2OC1	101%	29.5%	40.9%	68.8%	53.1%	51.1%	74.9%	70.1%	50.2%	87.9%
CCOC(=O)c1nc2c3ccccc3cnn2c1C(=O)c1ccc(OC)cc1	96.4%	98.4%	88.6%	90.7%	89.9%	90.9%	97.1%	95.5%	94%	120%
O=c1ccc2nc(-c3ccccn3)nn(-c3ccccc3)c-2c1	-48% (active)	-44.2% (active)	98.4%	98.9%	98.3%	89%	36%	72.7%	11.7%	70.7%
O=C1/C(=C/c2ccc(F)c(F)c2)CN(C(=O)C(Cl)Cl)C/C1=C\c1ccc(F)c(F)c1	-74.9% (active)	-26.6% (active)	-84.7% (active)	-93.1% (active)	-99.3% (active)	-85.2% (active)	-95.3% (active)	-85.2% (active)	-90.1% (active)	-92.6% (active)
CN1CCN(c2ccc(/C=C/C(=O)c3ccc(O)cc3)cc2)CC1	91.1%	100%	85.6%	99.6%	86.7%	93.1%	94.1%	92.7%	95.4%	98.8%
O=C(NNc1ccccc1)C1CCCN1 (stereo not given)	40.5%	62.3%	90.7%	94.1%	82.3%	77%	89.1%	16.2%	8.66% (active)	69.2%
